From PubChem BioAssay (NCI) come the findings set out here.

The structures appear in SMILES notation. About 83,000 compounds went through this panel and 20% of them were active in at least one assay; those are over-represented in the sample as a whole.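 Growth was measured after 48 h exposure to one concentration of compound in 96-well plates. Values under 10 count as active.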 Values without a mark were called inactive. Active and inactive are the calls of the source.

Common to all, as to assay: NCI-60 one-dose screen, 48 h (100 = growth as untreated, 0 = no growth, -100 = all killed)
Common to all, as to conditions: 10 µM unless noted

Assay [1] has as its system MOLT-4 leukemia.
Assay [2] concerns SR leukemia.
The test system of assay [3] is RPMI-8226 leukemia.
For assay [4], the system named is OVCAR-8 ovarian.
The subject of assay [5] is OVCAR-4 ovarian.
Assay [6] concerns SK-OV-3 ovarian.
For assay [7], the system named is IGROV1 ovarian.
Assay [8] concerns OVCAR-3 ovarian.
The test system of assay [9] is HS 578T breast.
For assay [10], the system named is NCI/ADR-RES ovarian.
Assay [11] has as its system T-47D breast.
The subject of assay [12] is BT-549 breast.
The test system of assay [13] is MDA-MB-435 melanoma.
Assay [14] concerns SW-620 colon.
The test system of assay [15] is MCF7 breast.
The subject of assay [16] is HCT-116 colon.
Assay [17] has as its system HCC-2998 colon.
The subject of assay [18] is KM12 colon.
The test system of assay [19] is OVCAR-5 ovarian.

`C[C@@H]1O[C@@H](O[C@H]2C[C@@H](O)[C@]3(CO)C4C(CC[C@]3(O)C2)[C@@]2(O)CC[C@H](C3=CC(=O)OC3)[C@@]2(C)C[C@H]4O)[C@H](O)[C@H](O)[C@H]1O` (stereo partly drawn): the growth in assay [1] is -29.4% (active); in assay [2] it was -31.2% (active); in [3], 17.8%; in assay [4], -81% (active); in assay [5], -24.3% (active); in assay [6], -88.2% (active). Besides, the growth was -5.14% (active) in assay [7]; -96.2% (active) in assay [8]; 22.3% in [9]; -61.5% (active) in [10]; -34.9% (active) in assay [11]; -91% (active) in assay [12]. For the same compound, the growth in [13] was -80.5% (active); in assay [14], -76.9% (active); in assay [15] it was -48.1% (active); in assay [16], -94.5% (active); in assay [17], -89.4% (active); in assay [18] it was -89.1% (active).
Turning to `COc1ccc(N(CC(=O)NCCC[Te]c2ccccc2)C(=O)CNC(=O)OC(C)(C)C)cc1`, the growth was 12.1% in assay [1]; 12.7% in assay [2]; 13% in assay [3]; 9.87% (active) in assay [4]; 118% in [5]; -7.96% (active) in assay [6]. The growth in [7] was 4.89% (active); in assay [8], 103%; in [9] it was 11.7%; in assay [10] it was 1.78% (active); in assay [11] it was 109%; in assay [12], -47.8% (active). For the same compound, the growth in [13] is 59.4%; in assay [14] it was 53.1%; in assay [15], 8.66% (active); in [16], -3.11% (active); in [17] it was 43.3%; in assay [18] it was 19.3%.
Regarding `CCC1(C(C)C)C(=O)NC(=S)NC1=O`, the growth was 105% in assay [1]; 104% in assay [2]; 98.8% in assay [3]; 101% in assay [4]; 107% in assay [5]; 118% in assay [6]. The growth is 113% in [7]; 96.3% in [9]; 115% in [10]; 106% in assay [11]; 113% in [12]; 101% in assay [13]. The growth in assay [14] is 97%; in assay [15] it was 105%; in assay [16] it was 106%; in assay [17], 117%.
Turning to `CC(=O)O[C@H](C[C@H](C(C)C)N(C)C(=O)[C@@H](NC(=O)[C@H]1CCCCN1C)C(C)C)c1cccc(C(=O)N[C@@H](Cc2ccccc2)C[C@H](C)C(=O)O)n1`, the growth in [1] is 9.11% (active); in [2], 6.32% (active); in assay [3], 19.7%; in [4] it was 1.57% (active); in assay [19], 32.5%; in assay [6] it was 23.3%. The growth in assay [7] was 24%; in assay [9] it was 9.57% (active); in assay [10], 8.24% (active); in [11], 47.7%; in [12], -8.23% (active); in [14], 23.7%. Further, the growth in assay [15] is 15.9%; in assay [16], 2.75% (active); in assay [17], 9.77% (active); in [18], 4.91% (active).
As for `Cc1cc(C)c(CBr)c(C)c1`, the growth was 96.3% in assay [1]; 107% in [2]; 100% in assay [3]; 99.4% in assay [4]; 104% in [6]; 99.2% in [7]. Besides, the growth was 113% in assay [8]; 106% in assay [9]; 103% in [10]; 101% in assay [11]; 105% in [12]; 111% in [13]. Also, the growth in assay [14] is 103%; in assay [15], 96.4%; in [16], 110%; in assay [17] it was 114%; in assay [18] it was 105%.
As for `CCn1cnc2c(Nc3cccc(Cl)c3)nc(N[C@@H]3CCCC[C@@H]3N)nc21`, the growth in [1] is -10.9% (active); in [2], -32.7% (active); in assay [3], -33.2% (active); in [5] it was -7.56% (active); in assay [6] it was 40.1%; in assay [7], 5.27% (active). Further, the growth in assay [8] is 0.926% (active); in [9], 26.9%; in [10] it was 11%; in assay [11], 0.53% (active); in assay [12] it was 61.7%; in assay [13] it was 11.4%. Besides, the growth is -4.4% (active) in assay [14]; 4.02% (active) in assay [15]; 0.716% (active) in assay [16]; 2.16% (active) in assay [17]; -2.18% (active) in [18].
`OCCCCCNC1CCCCC1`: the growth is 83.9% in [1]; 89.7% in [2]; 102% in assay [3]; 103% in assay [4]; 86.3% in [19]; 102% in assay [6]. For the same compound, the growth was 103% in assay [7]; 103% in assay [10]; 95.4% in assay [11]; 105% in [12]; 104% in assay [13]; 107% in assay [14]. Besides, the growth in assay [15] is 103%; in assay [16] it was 94.7%; in [17] it was 104%; in assay [18], 111%.
On to `O=C1CN=C(c2ccc(Cl)cc2)c2sccc2N1`, for which the growth was 95.6% in [1]; 87.1% in [2]; 97.7% in assay [3]; 101% in [4]; 102% in assay [5]; 113% in assay [6]. For the same compound, the growth in [7] was 108%; in assay [8] it was 109%; in [9] it was 99.6%; in assay [10] it was 109%; in [11], 95.3%; in [12], 103%. The growth was 110% in assay [14]; 96.5% in [15]; 101% in assay [16]; 116% in assay [17]; 103% in assay [18].
As to `CN1CC(=O)N(O)C1(C)c1cccnc1` (stereo not drawn), the growth in [1] is 97.2%; in assay [2], 92%; in assay [3], 105%; in assay [4], 99.3%; in [5], 111%; in assay [6] it was 91.6%. In addition, the growth was 102% in [7]; 107% in assay [8]; 108% in assay [9]; 104% in [10]; 93.4% in assay [11]; 95.7% in assay [12]. Further, the growth in assay [13] is 97.4%; in [14] it was 111%; in assay [15], 98.7%; in assay [16], 102%; in assay [17], 98.7%; in assay [18] it was 108%.
